Sm TGR inh = qHTS Assay for the Inhibitors of Schistosoma Mansoni Peroxiredoxins | 360,000 tested, 3% active | Potency, µM (highest dose often 114 µM), for the others: top-dose activity change, negative = inhibition, hits mostly inhibitors | Schistosoma mansoni thioredoxin glutathione reductase (TGR), Q962Y6 | purified TGR, DTNB reduction, TNB absorbance 405 nm; note: nearly all actives have a fitted effect of over 60% in size
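First, TGR (20 nM dispensed) and NADPH were mixed with compound. Second, a 15 min room-temperature incubation followed. Third, further NADPH and then DTNB were added to start the reaction. Finally, TNB absorbance was monitored kinetically.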
FMDV antiviral = High Throughput Screening for Foot and Mouth Disease Virus Antivirals; FMDV antiviral cell-based qHTS; Potency, µM (doses to about 57.9 µM), for inactives: at the highest dose activity change, negative = inhibition, most hits filed as inhibitors; 410,000 tested, 1.2% active; calls by dose curve; tested in HEK293T cells; note: read-out not given here; nearly all actives have a fitted effect of over 45% in size
TbPYK inhibitor = qHTS of Trypanosoma Brucei Inhibitors. Potency, µM (titrated, usually from 76.8 µM), for the others: at the top dose activity, negative = inhibition, most hits filed as inhibitors. 410,000 tested, 0.12% active. TbPYK enzyme, Kinase-Glo Plus ATP luminescence, 45 min; note: nearly all actives have a fitted effect of over 50% in size
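Luminescence from Kinase-Glo Plus, added after a 45-minute room-temperature reaction, served as the end-point read-out. The enzyme and substrate were preincubated with compound before ADP (130 uM final) initiated turnover. Concentration-effect curves came from normalized qHTS data.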
RE007 growth inh = qHTS Assay for Inhibitors of the HIV-1 protein Vpr | S. pombe RE007 Vpr strain, BacTiter-Glo ATP luminescence, 24 h | AID 651644, 2012 | Potency, µM (series often up to 92.2 µM), for inactives: at the top dose activity change, negative = less growth, actives largely listed as inhibitors | 360,000 tested, 0.21% active; active = well fitted falling curve with a large enough effect; inconclusive = small, poorly fitted or top-dose-only effect; inactive = no such curve, though single readings can be large or run the other way; note: nearly all actives have a fitted effect of over 50% in size
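Fission yeast strain RE007, carrying one chromosomally integrated HIV-1 vpr copy, was seeded at OD 0.01 in PMG+AL medium with 23 nL pinned compound. After 24 h at 30 °C and 99% humidity, viability was read by BacTiter-Glo luminescence.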
* marks the source's active call; other numbers are inactive results; ? = inconclusive; nt = no result shown. Rows were chosen to be rich in hits. Some 3.7% of all compounds tested hit in one or more screens of this group. Unless noted, calls come from the whole dose curve; as a rule, active = well fitted curve in the direction sought with a large enough effect; inconclusive = small, poorly fitted or top-dose-only effect, or another doubt; inactive = no such curve, though single readings can be large; an effect the other way counts as inactive or inconclusive. % is set by controls: 0 for no effect and ±100 for the full control effect; potency is the fitted concentration of half-maximal effect.

SMILES	Sm TGR inh	FMDV antiviral	TbPYK inhibitor	RE007 growth inh
CCOc1ccc2nc(N3C(=O)C(O)=C(C(=O)c4ccco4)C3c3ccco3)sc2c1 (centres undefined)	-33%	4%	7%	-7%
COc1ccc(N(Cc2ccccc2)C(=O)c2nc(S(C)(=O)=O)ncc2Cl)cc1	5.6µM*	18µM*	-5%	nt
O=C(CNC(=O)c1ccc(Cl)cc1)OCc1cc(=O)n2ccsc2n1	35µM*	-15%	-5%	nt
Cc1ccccc1OCCCCn1nnc2sc3c(c2c1=O)CCC(C)C3 (centres undefined)	-4%	0%	6%	nt
CCN(CCCNC(=O)c1cc(Nc2ccc(OC)cc2OC)nc2ccccc12)c1cccc(C)c1	-12%	-20%	-2%	nt
CCCS(=O)(=O)c1ncc(Cl)c(C(=O)Nc2c(C(=O)Nc3ccccc3)oc3ccccc23)n1	-5%	?	-8%	nt
COc1ccc(-c2ccnc3c2c(=O)n(C)c(=O)n3C)cc1OC	14%	-10%	0%	nt
Cc1cc(NC(=S)NC(=O)c2ccco2)c2ccccc2n1	?	?	7%	-20%
C=CS(=O)(=O)c1sc(Cl)c(N2CCOCC2)c1[N+](=O)[O-]	0.1µM*	25µM*	-6%	-25%
COc1ccc(Nc2nc3ccccc3c3nnc(C)n23)cc1Cl	-5%	-10%	1%	nt
O=C(NC(=S)Nc1cccc2ncccc12)c1ccco1	14µM*	-7%	-2%	-4%
c1ccc(-c2csc3ncnc(NCc4ccccn4)c23)cc1	-13%	16µM*	1%	6%
Cn1c(SCC(=O)c2cc(Cl)c(Cl)s2)nnc1-c1ccco1	25µM*	17%	?	-19%
CCOC(=O)C1(CCOc2ccccc2)CCN(C(=O)c2ccc(-n3cccn3)cc2)CC1	-12%	22µM*	-26%	-4%
COc1cc2c(cc1OC)C(C)N(C(C)=O)CC2 (centres undefined)	-27%	nt	-7%	0%
CC1(C)CCC(c2ccc(Cl)cc2)=C(CN2CCN(c3ccc(C(=O)NS(=O)(=O)c4ccc(N[C@H](CCN5CCOCC5)CSc5ccccc5)c(S(=O)(=O)C(F)(F)F)c4)cc3)CC2)C1	nt	nt	0%	nt
CCCOc1ccc(C(O)(CCN2CCCCC2)c2ccccc2OC)cc1 (centres undefined)	?	?	4%	-7%
CN1[C@@H]2CC[C@H]1CC(OC(c1ccccc1)c1ccccc1)C2 (some centres undefined)	nt	0%	5%	nt
COc1ccc(-c2cc(C(=O)Nc3cc(C)n(Cc4ccc(Cl)cc4)n3)no2)cc1OC	-7%	3.5µM*	4%	-8%
CCCCOC(=O)c1ccc(O)cc1	-10%	0%	-5%	20%
CCn1cc(C(=O)NCc2ccccc2)c(=O)c2cc(F)c(N3CCN(C(=O)c4ccco4)CC3)cc21	3%	20µM*	-4%	-3%
NC(=O)c1ccc(N=Cc2ccc([N+](=O)[O-])s2)cc1	14µM*	?	-14%	40µM*
O=C1C(=O)N(Cc2ccc(Cl)c(Cl)c2)c2ccccc21	nt	-3%	nt	nt
CCCNC(=O)C1CCC(Cn2c(=O)c3sccc3n(CC(=O)N3CCC(C)CC3)c2=O)CC1 (centres undefined)	-1%	1%	1%	nt
COc1cc(CN2CCC(C(=O)N3CCCC(C)C3)CC2)cc(OC)c1O (centres undefined)	10µM*	nt	-1%	-16%
SMILES	Sm TGR inh	FMDV antiviral	TbPYK inhibitor	RE007 growth inh
COc1ccccc1CNC(=O)c1cn(C)c2ccc(S(=O)(=O)N3CCC(C)CC3)cc2c1=O	4%	-3%	-1%	nt
O=C(O)c1cccc(N/N=C/c2cccnc2)c1	7%	13µM*	-1%	8%
C=CC(=O)N1C/C(=C/c2ccc(Cl)cc2)C(=O)/C(=C\c2ccc(Cl)cc2)C1	nt	8.9µM*	1%	-2%
COc1cccc(CNC(=O)c2c(OC)cc(=O)n3c2CCN(C(=O)c2ccccc2Cl)CC3)c1	nt	-8%	nt	nt
Cc1ccc(Sc2cc(NCCCO)c([N+](=O)[O-])c3nonc23)cc1	3.5µM*	?	-17%	2%
CCc1ccc(N2C(=O)NC(=O)/C(=C\C=C\c3ccco3)C2=O)cc1	11µM*	25µM*	-9%	23%
CC(=O)c1c(C)[nH]c(C(=O)OCC(=O)Nc2cc(Cl)ccc2[N+](=O)[O-])c1C	-3%	28µM*	-8%	7%
CCOC(=O)c1ccc(-n2c(CN3CCN(CCO)CC3)nc3ccc([N+](=O)[O-])cc3c2=O)cc1	35µM*	-12%	2%	8%
COCc1cc(C)nc2sc(C(=O)Nc3ccc(OC(F)(F)F)cc3)c(N)c12	3%	-6%	-9%	nt
Cn1c(O)c(N=NC(=N)N)c2ccccc21	18%	-9%	5%	-8%

From PubChem BioAssay
